# Assay results from PubChem BioAssay.
# Where “and” joins values, the source holds several entries; their conditions need not be identical. Identical values can stand only once. Records with an inconclusive call do not appear. Calls of active or inactive are those of the source.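 The calls were made as follows, unless noted: active = normalized viability below 100% at a tested concentration; inactive = the rest.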
# Tests used:
# [1] = viability loss in pontine glioma line – cell-based, SU-DIPG-XIII, MIPE4.0, CellTiter-Glo, qHTS, dose response (AID 1347061; cut-off not given, nearly all actives have AC50 up to about 37 µM;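 also: cells exposed to compound for 48 hours before readout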); conditions: CellTiter-Glo ATP luminescence
# [2] = viability loss in pontine glioma line – cell-based, JHH-DIPG-1, MIPE4.0, CellTiter-Glo, qHTS, dose response (AID 1347062; cut-off not given, nearly all actives have AC50 up to about 27 µM;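 as to AC50: cells exposed to compound for two days before readout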); conditions: JHH-DIPG-1 viability, CellTiter-Glo ATP luminescence
# [3] = viability loss in pontine glioma line – cell-based, SU-DIPG-XXV, MIPE5.0, CellTiter-Glo, qHTS, dose response (AID 1347065; cut-off not given, nearly all actives have AC50 up to about 26 µM;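 also: cells exposed to compound for 48 hours before ATP readout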); conditions: CellTiter-Glo ATP luminescence
# [4] = growth inhibition of DIPG cells – cell-based, MIPE4.0 library, CellTiter-Glo luminescence, qHTS (AID 1347066; cut-off not given, nearly all actives have AC50 up to about 30 µM;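 also: cells exposed to compound for 48 hours before readout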); conditions: SU-DIPG-VI viability, CellTiter-Glo ATP luminescence
# [5] = growth inhibition of DIPG cells – cell-based, MIPE5.0 library, qHTS (AID 1347068; cut-off not given, nearly all actives have IC50 up to about 30 µM); conditions: SU-DIPG-XXV viability
# [6] = viability loss with induced miR-34 in A549 – imaging, A549 dox-inducible miR-34, nuclei and caspase counts, primary screen (AID 1347080;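 active = compounds whose cell count with miR-34 switched on is under 0.7 times the count with it off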); conditions: A549 miR-34 inducible, Hoechst nuclei count, 48 h
# [7] = MELAS cybrid and Rieske KO viability enhancers – cell-based, MELAS cybrids, Rieske KO mouse fibroblasts, CellTiter-Glo, primary screen (AID 1508586;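 active = mean z-score across replicates of 1.96 or higher in either the MELAS or the Rieske mutant cell line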;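 also: z relative to plate mean and SD of compound and empty wells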); conditions: low glucose
# [8] = drug combination growth inhibition, ovarian cancer – cell-based, oncology-focused library, rucaparib conditional, profiling panel (AID 1508598); conditions: patient-derived ovarian cancer cells, CellTiter-Glo viability, 144 h, stronger effect = lower value
structure (smiles),measurement,setting,value
Cc1cccc(Nc2nc(-c3ccncc3)cs2)c1,outcome,[1],inactive
same,AC50,[2],20.9 µM (active)
same,AC50,[3],20.9 µM (active)
same,outcome,[4],inactive
same,outcome,[5],inactive
same,fold change,"[6]; stronger effect = lower value, cell number ratio, induced over uninduced",0.988 (inactive) and 0.935 (inactive)
same,fold change,[6]; measured here: relative caspase fold change +Dox/-Dox,0.542 and 0.911
same,cell count,"[6]; measured here: total cells with miR-34 induction, stronger effect = lower value",4770 and 4650
same,cell count,[6]; measured here: total cells without miR-34 induction,4820 and 4970
same,z-score,"[7]; MELAS cybrid survival, CellTiter-Glo 48 h, stronger effect = higher value",-0.247 (inactive)
same,z-score,"[7]; Rieske KO mouse fibroblast survival, CellTiter-Glo 72 h",1.01
same,viability,"[8]; at 0.000305 µM, OCI-C5x cells, with rucaparib 10 µM, 100% = cells with rucaparib alone",109% (inactive)
same,viability,"[8]; at 0.000305 µM, OCI-C5x cells, without rucaparib",111% (inactive)
same,viability,"[8]; at 0.000305 µM, OCI-P5x cells, with rucaparib 20 µM, 100% = cells with rucaparib alone",88.3% (active)
same,viability,"[8]; at 0.000305 µM, OCI-P5x cells, without rucaparib",86.6% (active)
same,viability,"[8]; at 0.00122 µM, OCI-C5x cells, with rucaparib 10 µM, 100% = cells with rucaparib alone",108% (inactive)
same,viability,"[8]; at 0.00122 µM, OCI-C5x cells, without rucaparib",108% (inactive)
same,viability,"[8]; at 0.00122 µM, OCI-P5x cells, with rucaparib 20 µM, 100% = cells with rucaparib alone",95.8% (active)
same,viability,"[8]; at 0.00122 µM, OCI-P5x cells, without rucaparib",93.7% (active)
same,viability,"[8]; at 0.00488 µM, OCI-C5x cells, with rucaparib 10 µM, 100% = cells with rucaparib alone",114% (inactive)
same,viability,"[8]; at 0.00488 µM, OCI-C5x cells, without rucaparib",106% (inactive)
same,viability,"[8]; at 0.00488 µM, OCI-P5x cells, with rucaparib 20 µM, 100% = cells with rucaparib alone",75.1% (active)
same,viability,"[8]; at 0.00488 µM, OCI-P5x cells, without rucaparib",94.9% (active)
same,viability,"[8]; at 0.0195 µM, OCI-C5x cells, with rucaparib 10 µM, 100% = cells with rucaparib alone",112% (inactive)
same,viability,"[8]; at 0.0195 µM, OCI-C5x cells, without rucaparib",112% (inactive)
same,viability,"[8]; at 0.0195 µM, OCI-P5x cells, with rucaparib 20 µM, 100% = cells with rucaparib alone",110% (inactive)
same,viability,"[8]; at 0.0195 µM, OCI-P5x cells, without rucaparib",89.5% (active)
same,viability,"[8]; at 0.0781 µM, OCI-C5x cells, with rucaparib 10 µM, 100% = cells with rucaparib alone",107% (inactive)
same,viability,"[8]; at 0.0781 µM, OCI-C5x cells, without rucaparib",108% (inactive)
same,viability,"[8]; at 0.0781 µM, OCI-P5x cells, with rucaparib 20 µM, 100% = cells with rucaparib alone",102% (inactive)
same,viability,"[8]; at 0.0781 µM, OCI-P5x cells, without rucaparib",101% (inactive)
same,viability,"[8]; at 0.313 µM, OCI-C5x cells, with rucaparib 10 µM, 100% = cells with rucaparib alone",115% (inactive)
same,viability,"[8]; at 0.313 µM, OCI-C5x cells, without rucaparib",106% (inactive)
same,viability,"[8]; at 0.313 µM, OCI-P5x cells, with rucaparib 20 µM, 100% = cells with rucaparib alone",104% (inactive)
same,viability,"[8]; at 0.313 µM, OCI-P5x cells, without rucaparib",95.3% (active)
same,viability,"[8]; at 1.25 µM, OCI-C5x cells, with rucaparib 10 µM, 100% = cells with rucaparib alone",129% (inactive)
same,viability,"[8]; at 1.25 µM, OCI-C5x cells, without rucaparib",115% (inactive)
same,viability,"[8]; at 1.25 µM, OCI-P5x cells, with rucaparib 20 µM, 100% = cells with rucaparib alone",101% (inactive)
same,viability,"[8]; at 1.25 µM, OCI-P5x cells, without rucaparib",98.4% (active)
same,viability,"[8]; at 5 µM, OCI-C5x cells, with rucaparib 10 µM, 100% = cells with rucaparib alone",157% (inactive)
same,viability,"[8]; at 5 µM, OCI-C5x cells, without rucaparib",136% (inactive)
same,viability,"[8]; at 5 µM, OCI-P5x cells, with rucaparib 20 µM, 100% = cells with rucaparib alone",82.2% (active)
same,viability,"[8]; at 5 µM, OCI-P5x cells, without rucaparib",110% (inactive)
Clc1cc(Cl)cc(CNc2ncncc2-c2ccc3c(c2)OCO3)c1,outcome,[1],inactive
same,outcome,[2],inactive
same,outcome,[4],inactive
COc1cc(N2CCN(C)CC2)ccc1Nc1nc(N)c(C(=O)c2c(Cl)cccc2Cl)s1,outcome,[1],inactive
same,outcome,[2],inactive
same,outcome,[4],inactive
CN1CCc2c(n(Cc3ccc(C(=O)NO)cc3)c3ccccc23)C1,outcome,[1],inactive
same,AC50,[2],23.5 µM (active)
same,AC50,[3],18.6 µM (active)
